Consider 57 compounds from PMC4336329 (PLoS ONE, 2015).

Hit rate of the full screen: of about 310,000 compounds, about 14,000 (4.5%) showed an effect of 50% or more. Effects have a minus sign here. The full list was thinned out, with strong results kept by preference. Where a SMILES comes first, the peptide text is derived from it. The star is where a group is joined. Boc = CC(C)(C)OC(=O)*; OtBu = CC(C)(C)O*
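Note: peak tail current of the secondary pulse compared with the same well before compound.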

Sequence of human ether-à-go-go-related gene (hERG) potassium channel (Q12809 whole entry, looked up): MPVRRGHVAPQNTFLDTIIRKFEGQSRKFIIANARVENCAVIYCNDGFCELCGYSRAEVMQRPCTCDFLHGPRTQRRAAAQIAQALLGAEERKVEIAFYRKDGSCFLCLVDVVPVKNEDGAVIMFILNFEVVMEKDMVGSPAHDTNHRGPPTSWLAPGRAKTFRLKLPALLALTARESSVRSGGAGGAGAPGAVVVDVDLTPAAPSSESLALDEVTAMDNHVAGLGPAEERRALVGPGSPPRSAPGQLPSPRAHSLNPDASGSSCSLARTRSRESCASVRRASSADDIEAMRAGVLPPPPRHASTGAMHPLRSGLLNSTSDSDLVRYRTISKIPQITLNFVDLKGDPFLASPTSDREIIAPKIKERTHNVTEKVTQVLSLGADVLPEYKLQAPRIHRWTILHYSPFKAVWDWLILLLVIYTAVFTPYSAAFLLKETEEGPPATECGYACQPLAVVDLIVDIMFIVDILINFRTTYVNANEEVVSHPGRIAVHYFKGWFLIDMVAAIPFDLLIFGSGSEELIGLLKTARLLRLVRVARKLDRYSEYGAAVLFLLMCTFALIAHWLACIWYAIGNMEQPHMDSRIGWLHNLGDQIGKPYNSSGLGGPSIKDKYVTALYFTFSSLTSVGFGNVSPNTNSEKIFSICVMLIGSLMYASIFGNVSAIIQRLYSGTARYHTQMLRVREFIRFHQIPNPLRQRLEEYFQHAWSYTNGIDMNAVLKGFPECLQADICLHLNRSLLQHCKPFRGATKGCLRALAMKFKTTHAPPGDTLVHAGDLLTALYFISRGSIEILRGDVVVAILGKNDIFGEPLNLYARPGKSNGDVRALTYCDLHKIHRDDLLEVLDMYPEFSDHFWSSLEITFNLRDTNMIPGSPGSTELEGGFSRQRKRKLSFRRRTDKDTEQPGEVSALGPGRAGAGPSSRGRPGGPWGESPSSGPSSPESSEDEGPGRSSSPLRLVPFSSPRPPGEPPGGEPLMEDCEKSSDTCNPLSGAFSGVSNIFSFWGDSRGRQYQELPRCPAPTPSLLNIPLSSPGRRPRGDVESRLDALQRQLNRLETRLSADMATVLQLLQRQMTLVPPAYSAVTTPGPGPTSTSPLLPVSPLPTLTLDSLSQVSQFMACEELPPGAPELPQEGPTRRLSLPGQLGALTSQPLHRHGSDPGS

The assay has as its target human ether-à-go-go-related gene (hERG) potassium channel (human, UniProt Q12809). The assay can be described thus: primary screen, population patch clamp on CHO cells stably expressing hERG; higher = less effect of the substance.
Consider `COc1ccc(S(=O)(=O)N2CCc3ccccc32)cc1C(=O)Nc1ccc(C(N)=O)cc1`, for which the “hERG current change (%, negative = inhibition) at 10uM” value is listed as 9.8%.
On to `Oc1ccc2ccccc2c1-c1sc(Nc2ccccc2)n[n+]1-c1ccc(F)cc1.[Cl-]`, for which the “hERG current change (%, negative = inhibition) at 10uM” value amounted to -0.475%.
In the case of `Oc1ccccc1-c1nc(NCc2ccco2)c2ccccc2n1`, the “hERG current change (%, negative = inhibition) at 10uM” value is listed as 1.8%.
The result for `COc1ccc(CCNS(=O)(=O)c2cc(/C=C/C(=O)O)ccc2C)cc1OC` reads 8.58%.
As for `Fc1ccc(-c2noc(C3CCN(Cc4cccnc4)CC3)n2)cc1`, the “hERG current change (%, negative = inhibition) at 10uM” value is given as -51.5%.
For the compound `CC(=O)n1cc(/C=C2/N=C(c3ccccc3)OC2=O)c2ccccc21`, the “hERG current change (%, negative = inhibition) at 10uM” value is recorded as 7.37%.
Turning to `O=c1[nH]c(CN2CCN(c3ccccc3)CC2)nc2ccccc12`, the “hERG current change (%, negative = inhibition) at 10uM” value is reported as 1.55%.
Consider `COC(=O)NNC(=O)c1ccccc1C`, for which the “hERG current change (%, negative = inhibition) at 10uM” value is -11.7%.
With `O=C(Cc1ccc(Cl)cc1)Nc1ccccc1N1CCN(C(=O)c2ccccc2)CC1` the figure was -72.1%; with `O=C(CN1CCN(S(=O)(=O)c2ccccc2C(F)(F)F)CC1)NCc1cccs1`, -68.1%; with `CC(=O)Nc1ccc(NC(=O)CSc2ncnc3sc(C)c(C)c23)cc1`, 8.58%.
The result for `COc1cccc(C(=O)Nc2ccc(NC(=O)c3ccco3)cn2)c1` reads -15.1%; that for `COc1ccc(-c2noc(C3CCCN(C(=O)c4cccs4)C3)n2)cc1` (stereo not drawn), -21.1%; that for `O=C(NCCCN1CCOCC1)c1ccccc1NS(=O)(=O)c1ccc(Br)cc1`, -56.1%.
On to `O=C(NCCN1CCN(S(=O)(=O)c2ccc(F)cc2)CC1)C(=O)NCc1ccccc1`, for which the “hERG current change (%, negative = inhibition) at 10uM” value is given as 0.451%.
`Cc1ccc(Cn2c(CN(C)Cc3ccccc3)nc3c2c(=O)n(C)c(=O)n3C)cc1`: the “hERG current change (%, negative = inhibition) at 10uM” value came out at -21.5%.
For the compound `CCOC(=O)N1CCN(CCC(=O)c2ccc(OC)cc2)CC1.Cl`, the “hERG current change (%, negative = inhibition) at 10uM” value was -18.2%.
Consider `CC(NC(=O)C(CC(=O)OC(C)(C)C)NC(=O)OC(C)(C)C)C(N)=O` (stereo not drawn) (Boc-Asp(OtBu)-Ala-NH2; configuration not given here), for which the “hERG current change (%, negative = inhibition) at 10uM” value was -5.99%.
With `C=CCn1c(SCC(=O)NCCc2ccccc2)nc2c([nH]c3ccccc32)c1=O` the figure was -3.29%.
In the case of `COCCNC(=O)c1cc(-c2ccncc2)nc2ccc(S(=O)(=O)N3CCOCC3)cc12`, the “hERG current change (%, negative = inhibition) at 10uM” value was found to be -32.3%.
`C#Cc1ccc([C@H]2C=C(C(=O)N3CCN(Cc4ccccc4)CC3)O[C@@H](OCC)[C@@H]2CCCO)cc1`: the “hERG current change (%, negative = inhibition) at 10uM” value was determined as -19.6%.
Consider `O=C(O)c1ccc(NS(=O)(=O)c2ccc(C(=O)Nc3ccccc3)cc2)cc1`, for which the “hERG current change (%, negative = inhibition) at 10uM” value is -8.65%.
With `CCOC(=O)CN1C(=O)C(O)(CC(=O)c2cccc(OC)c2)c2ccccc21` (stereo not drawn) the figure was 5.13%; with `CCOc1nc(Nc2ccc(F)cc2)nc(N2CCN(c3ccc(OC)cc3)CC2)n1`, -14.7%.
With `Cc1sc(N)c(C(=O)c2ccccc2)c1C` the figure was 9.41%; with `O=C(CNC(=O)c1ccc(Oc2ccccc2)cc1)OC1CCCCC1=O` (stereo not drawn), -72.2%.
Regarding `O=C1OC(Nc2ccccn2)c2ccccc21` (stereo not drawn), the “hERG current change (%, negative = inhibition) at 10uM” value is -5.61%.
With `Cc1cc(NC(=O)c2ccc(N(C)S(=O)(=O)c3ccccc3)cc2)no1` the figure was -11.5%.
In the case of `CS(=O)(=O)Nc1ccc(C2=NN(C(=O)c3ccccc3)C(c3cccs3)C2)cc1` (stereo not drawn), the “hERG current change (%, negative = inhibition) at 10uM” value is -59.6%.
As for `CC(=O)Nc1ccc(C(=O)CN2C(=O)NC3(CCOc4ccccc43)C2=O)c(F)c1` (stereo not drawn), the “hERG current change (%, negative = inhibition) at 10uM” value is -20.5%.
With `CCN(CC)Cc1c(C(=O)N/N=C(\C)c2ccncc2)nnn1-c1nonc1N` the figure was -80.3%; with `CCCCn1c(NCc2cccs2)nc2ccccc21`, -55.9%; with `CN(C)CCCNC(=O)c1cc(C(=O)c2ccccc2F)c[nH]1`, 1.23%.
In the case of `COc1ccccc1C(=O)NNC(=O)c1ccccc1Br`, the “hERG current change (%, negative = inhibition) at 10uM” value is 23%.
As to `CC1CCN(C(=O)c2[nH]cnc2C(=O)N2CCN(C(=O)OC(C)(C)C)CC2)CC1`, the “hERG current change (%, negative = inhibition) at 10uM” value is recorded as 19%.
Regarding `O=C(O)C1=C[C@@H](c2ccc(Br)cc2)C[C@@H](OCc2ccc(CO)cc2)O1`, the “hERG current change (%, negative = inhibition) at 10uM” value is recorded as 18.2%.
For the compound `CCOC(=O)N1CCN(Cc2cn3ccccc3n2)CC1.O=C(O)C(=O)O`, the “hERG current change (%, negative = inhibition) at 10uM” value is 21.9%.
As to `CSc1cccc(NS(=O)(=O)c2ccc(-c3coc(C)n3)cc2)c1`, the “hERG current change (%, negative = inhibition) at 10uM” value turned out to be 22.6%.
As to `CC(C)CC(C(=O)NC(=O)NCc1ccccc1)N1C(=O)c2ccccc2C1=O` (stereo not drawn), the “hERG current change (%, negative = inhibition) at 10uM” value is given as 8.22%.
For `CCOC(=O)c1[nH]c2ccccc2c1NC(=O)C1CCCC1`, the “hERG current change (%, negative = inhibition) at 10uM” value is 3.28%.
With `Cc1cc(=O)[nH]c(SCC(=O)N2CCCC(C)C2)n1` (stereo not drawn) the figure was 11.3%.
Consider `O=S(=O)(/N=C(/c1ccccc1)N1CCOCC1)c1ccc(F)cc1`, for which the “hERG current change (%, negative = inhibition) at 10uM” value was 23.7%.
For `COc1cccc2cc(C(=O)n3ccc(C)n3)c(=O)oc12`, the “hERG current change (%, negative = inhibition) at 10uM” value was found to be 8.24%.
The result for `Cc1ccc2c(O)c(C)c(=O)[nH]c2n1` reads 24.3%.
As to `CCCNC(=O)NCCc1ccncc1`, the “hERG current change (%, negative = inhibition) at 10uM” value was found to be 7.09%.
With `O=C(c1cccc(F)c1)N1CCC(c2nc3ccccc3s2)CC1`, the “hERG current change (%, negative = inhibition) at 10uM” value is given as -49.9%.
Regarding `COc1cc(CCc2ccc3c(c2)OCO3)oc(=O)c1`, the “hERG current change (%, negative = inhibition) at 10uM” value was 4.95%.
Regarding `CCOC(=O)c1c(C)n(C)c2c1cc(OC(C)=O)c1ccccc12`, the “hERG current change (%, negative = inhibition) at 10uM” value is 19.7%.
As for `COc1ccc(S(=O)(=O)NCCc2nnc3ccc(SCC(=O)Nc4nc(C)cs4)nn23)cc1`, the “hERG current change (%, negative = inhibition) at 10uM” value is on record as 25.3%.
In the case of `COc1ccc(N2CCN(C(=O)c3ccccc3)CC2)c([N+](=O)[O-])c1`, the “hERG current change (%, negative = inhibition) at 10uM” value is on record as -67.7%.
In the case of `COc1ccc(C)cc1Nc1n[n+](-c2ccccc2)c(-c2ccc(N(C)C)cc2)s1.[Cl-]`, the “hERG current change (%, negative = inhibition) at 10uM” value stood at -49.3%.
For `O=C(c1ccc([N+](=O)[O-])cc1)N1CCN(C2=NS(=O)(=O)c3ccccc32)CC1`, the “hERG current change (%, negative = inhibition) at 10uM” value is -46.2%.
For the compound `CCc1c(C)nc2cc(-c3cccc(Br)c3)[nH]n2c1=O`, the “hERG current change (%, negative = inhibition) at 10uM” value is recorded as -3.6%.
Turning to `O=c1cc(-c2ccccc2)[nH]n2cnnc12`, the “hERG current change (%, negative = inhibition) at 10uM” value is recorded as 12.6%.
The result for `Cc1ccc(C(=O)Nc2nc3ccccc3n2CCN2CCCC2)cc1` reads -53.8%.
Consider `Cc1ccc(NC(=O)CN2CCOCC2)c(Br)c1`, for which the “hERG current change (%, negative = inhibition) at 10uM” value was -9.76%.
On to `Cc1ccccc1C(=O)NC1CC2CCC(C1)N2Cc1ccccc1` (stereo not drawn), for which the “hERG current change (%, negative = inhibition) at 10uM” value is -25%.
